# Assay outcomes: PubChem BioAssay, National Center for Advancing Translational Sciences (NCATS)
# Only some compounds are listed: those with a hit (about 3.6% of all), similar ones and a draw of the others.
# B2AR arrestin ag: agonists recruiting beta-arrestin to human beta2-adrenergic receptor; P07550; HTLA Tango cells, beta-arrestin recruitment, luciferase luminescence, 18 h; Potency, µM (doses to about 46.1 µM), hits mostly activators; 44,000 tested, under 10 active;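 also: potency is read from the fitted curve at half-maximal effect; 0% = DMSO and full agonism = EC100 isoproterenol or metaproterenol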
# Target sequence (P07550 whole entry, looked up): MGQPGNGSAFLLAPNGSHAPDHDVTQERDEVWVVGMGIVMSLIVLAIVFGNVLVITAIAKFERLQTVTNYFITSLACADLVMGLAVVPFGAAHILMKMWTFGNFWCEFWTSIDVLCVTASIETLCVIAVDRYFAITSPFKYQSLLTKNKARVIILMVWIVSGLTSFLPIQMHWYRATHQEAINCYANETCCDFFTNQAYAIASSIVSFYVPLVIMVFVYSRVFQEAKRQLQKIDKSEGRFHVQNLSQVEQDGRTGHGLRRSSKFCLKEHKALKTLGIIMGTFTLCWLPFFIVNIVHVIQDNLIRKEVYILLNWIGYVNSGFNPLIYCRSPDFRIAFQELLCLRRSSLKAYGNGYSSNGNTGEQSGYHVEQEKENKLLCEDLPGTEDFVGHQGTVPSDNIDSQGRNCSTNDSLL
#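 Tango cells (recombinant beta2-AR, beta-arrestin, tTA-driven luciferase), 1500/well in DMEM 1% FBS, treated 18 h at 37 °C with compounds up to 46 µM; luciferin mix added, luminescence read after 15 min; %activity curves fitted and curve-classed.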
# GPR32 ag: GPR32 (DRV1) agonism, beta-arrestin recruitment | O75388 | activation, % at 76.9 µM | 2.5% of 48,000 active | CHO-K1 GPR32 beta-arrestin PathHunter luminescence, 90 min; zero percent set by DMSO-only wells | AID 1346428;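 active = activation of at least 60% and not above a set upper limit, about 1 call in 100 departs from these limits; inconclusive = activation of 40% to 60%, or above that upper limit; inactive = activation under 40%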; also: 0% is about no effect
#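 PathHunter beta-arrestin recruitment in CHO-K1 cells stably expressing ProLink-tagged GPR32. Cells were exposed to compound for 90 min at 37 C, then chemiluminescence was read after 1 h detection at ambient temperature; DMSO served as basal control.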
# GALK inhibitor: inhibitors of human galactokinase (GALK). P51570. recombinant GALK, Kinase-Glo ATP luminescence, 1 h. Potency, µM (titrated, usually from 57.5 µM), for inactives: at the highest dose activity, negative = inhibition, actives largely listed as inhibitors. 44,000 tested, under 10 active. AID 1347072;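 also: plate controls were full GALK reaction for no effect and reaction lacking GALK for full effect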
#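 Human GALK (5 nM) was incubated with 35 uM ATP and 100 uM galactose in 20 mM HEPES pH 8.0 with MgCl2, NaCl, DTT and BSA for 1 h at room temperature. Remaining ATP was measured by Kinase-Glo Plus luminescence.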
# PTAP-TSG101 blk: TSG101-PTAP interaction inhibition, HIV-1 budding | Q99816 | Fluorescence polarization, FITC-PTAP peptide/Tsg101, 20 min | Potency, µM (series often up to 115 µM), usual class: inhibitors | 44,000 tested, under 10 active; also: potency is read from the fitted curve at half-maximal effect; 0% is about no effect
#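 FITC-labeled PTAP peptide (50 nM final) binding to Tsg101 binding domain (10 uM final) read by fluorescence polarization after 20 min at r.t. in HEPES pH 7.5 buffer. Actives by CRC class, <25 µM.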
# GALC G270D act: enhancers of human galactocerebrosidase G270D mutant activity in cells; P54803; 145M-Twi-hGALC-G270D cells, HMU-beta-Gal fluorescence, 48 h; Potency, µM (titrated, usually from 57.5 µM), most hits filed as activators; 0.1% of 45,000 active; also: potency is read from the fitted curve at half-maximal effect; 0% is about no effect; nearly all actives have a fitted effect of over 65% in size
#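 qHTS, 1536-well; 145M-Twi-hGALC-G270D cells (WT line also made) in DMEM/F12 + 10% FBS; compound incubation on live cells; HMU-β-gal 0.1 mM final, pH 5.2, NaTC; carbonate stop; fluorescence increase = enhanced residual activity.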
# NTMT1 inhibitor: blocks human N-terminal methyltransferase 1 activity | Q9BV86 | NTMT1 MTase-Glo SAH luminescence, purified enzyme | Potency, µM (titrated, usually from 114 µM), without a hit: at the highest dose activity change, negative = inhibition, most hits filed as inhibitors | 2.5% of 59,000 active;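 also: potency is read from the fitted curve at half-maximal effect; plate controls were DMSO vehicle for no effect and no enzyme for full effect; nearly all actives have a fitted effect of over 65% in size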
# * = called active by the depositor; i = inactive; u = inconclusive; x = no result given; ! = not active in a repeat; [ ] = another dose, or the depositor's remark. Unless noted, calls follow the shape of the dose curve; as a rule, active = well fitted curve in the direction sought with a large enough effect; inconclusive = small, poorly fitted or top-dose-only effect, or another doubt; inactive = no such curve, though single readings can be large; an effect the other way counts as inactive or inconclusive.
SMILES,B2AR arrestin ag,GPR32 ag,GALK inhibitor,PTAP-TSG101 blk,GALC G270D act,NTMT1 inhibitor
CCN(CC)CCCC(C)Nc1c2ccc(Cl)cc2nc2ccc(OC)cc12 (stereo not drawn),x,11,x,x,i,45µM*!
CSc1ncc(C(=O)N2CCN(c3ccc(Cl)cc3)CC2)c(C)n1,i,-5,-2%,i,i,-12%
COc1ccc(NC(=O)Nc2cccc(-c3cn4cccnc4n3)c2)cc1,i,77*,5%,i,i,u
C[C@@H](Nc1cc(F)cc(F)c1)c1cc(C(=O)N(C)C)cc2c(=O)cc(N3CCOCC3)oc12,x,x,x,x,x,18%
c1cc(-c2cnn3cc(-c4ccc(OCCN5CCCCC5)cc4)cnc23)ccn1,x,x,x,x,x,34µM*!
O=C([C@H](Cc1ccc(O[S+](=O)([O-])c2cccnc2)cc1)N[S+](=O)([O-])c1cccc2cnccc12)N1CCN(c2ccccc2)CC1,x,x,x,x,x,12%
Cc1ccc(NS(=O)(=O)c2ccc3[nH]c4c(c3c2)CCCC4)cc1N(C)C,i,92*,2%,i,i,1%
Cc1cc2nc3ccc(=[N+](C)C)cc-3sc2cc1N,x,-50,x,x,i,22µM*
O=C(O)c1ccc(O)c2ncc(N3CC(N4CCOCC4)C3)cc12,x,x,x,x,x,5%[57.5 µM]
Cc1ccc(N(CC2=NCCN2)c2cccc(O)c2)cc1,x,-10,x,x,i,89µM*!
Cc1ccc(S(=O)(=O)Nc2ccccc2C(=O)Nc2nc(-c3ccccc3)c(C)s2)cc1,x,x,x,x,x,-6%[57.5 µM]
CCCN(CCC)C(=O)c1cc2c(=O)n3cccc(C)c3nc2s1,i,4,0%,i,20µM*,-22%
CC(C)(O)C(=O)N1CCN(c2ccc(C(F)(F)F)c(C3=C(c4c[nH]c5ccccc45)C(=O)NC3=O)c2)CC1,x,x,x,x,x,11µM*
COc1ccc(CCNC(=O)CCc2c(C)nc3cc(-c4cccc(F)c4)nn3c2C)cc1OC,i,-6,8%,i,i,89µM*
CC(=O)c1ccc(N2CCN(C(=O)c3ccc4c(c3)CCC(=O)N4)CC2)cc1,x,x,x,x,x,10%
Cc1ccccc1C(=O)N1CCc2cc(-c3nc(NC(=O)c4ccc5c(c4)OCO5)sc3C)ccc21,x,x,x,x,x,4%
CN(C)c1ccc(C2N=C(Nc3nc4ccccc4o3)NC3=C2C(=O)CCC3)cc1 (stereo not drawn),x,x,x,x,x,3%[57.5 µM]
COC(=O)c1ccc2c(c1)N(CC(=O)Nc1cccc(C(F)(F)F)c1)C(=O)c1ccccc1S2,i,107*,-1%,i,i,17%
COc1cccc(NCc2ccc(O)c3ncccc23)n1,x,x,x,x,x,-17%
Cc1ccc(OCC(=O)Nc2ccc3c(c2)sc(=O)n3C)cc1,i,73*,1%,i,i,4%
COc1cccc(-c2ccc3c(N)c(C(=O)c4ccc(F)cc4)sc3n2)c1,i,-5,3%,i,i,-15%
O=C(NCC(c1cccs1)S(=O)(=O)c1cccs1)c1ccc(F)c(F)c1 (stereo not drawn),i,95*,1%,i,i,u
CC(=O)N1CCOc2cc(S(=O)(=O)NCc3ccc(F)cc3)c(C)cc21,i,21,1%,i,i,2%
CC1(CO)CCCC2(C)C3COC(=O)C3=CC(O)C12 (stereo not drawn),x,x,x,x,x,12%[57.5 µM]
C[C@]12CC[C@@H]3c4ccc(O)cc4CC[C@H]3[C@@H]1CC[C@@H]2O,x,-9,x,x,x,u
CCN1CCc2c(sc(NC(=O)CSc3ccccc3)c2-c2nc3ccccc3s2)C1,i,-30,-7%,40µM*,i,3%
Nc1nccc(-c2c(-c3ccc(F)cc3)ncn2C2CCN(Cc3ccon3)CC2)n1,x,x,x,x,x,3%
O=C(Nc1ccc(F)cc1)Nc1ccc2snnc2c1,i,39,1%,i,i,-1%
